G9a inh: blocks human histone lysine methyltransferase G9a | AID 504332 | 350,000 tested, 8.8% active | Q96KQ7 | G9a H3K9 monomethylation, AlphaScreen, 2 h | Potency, µM (doses to about 102 µM), usual class: inhibitors; note: nearly all actives have a fitted effect of over 75% in size
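Compounds were preincubated with 20 nM G9a for 15 min, after which biotinylated H3K9 peptide (500 nM) and SAM (20 uM) started a 2 h room-temperature reaction. Monomethylated product was quantified by antibody-based AlphaScreen chemiluminescence.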
GLS inhibitor: blocks human kidney-isoform glutaminase activity; GLS enzymatic activity, qHTS titration; 410,000 tested, 0.21% active; Potency, µM (series often up to 45.5 µM), hits mostly inhibitors; O94925
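Coupled fluorescence readout: glutamate oxidase/HRP/Amplex Red detect glutamate formed by hKGA from L-glutamine (1 mM solution added). Buffer 45 mM KH2PO4 pH 8.2, 0.02% Tween-20; reads at t0 and 30 min RT.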
BAZ2B inh: BAZ2B (human) inhibition; Q9UIF8; AlphaScreen BAZ2B-H3K14Ac peptide displacement; Potency, µM (series often up to 114 µM), most hits filed as inhibitors; 360,000 tested, 4.4% active; note: nearly all actives have a fitted effect of over 60% in size
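BAZ2B (50 nM) with biotin-H3(5-23)K14Ac peptide (50 nM) in PBS pH 7.4, 0.01% Tween-20, preformed 30 min, then compound 30 min at room temperature; top concentration 110uM. AlphaScreen streptavidin donor/nickel chelate acceptor beads (10 ug/mL final), 20 min dark, signal read.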
HP1b chromo inh: HP1-beta chromodomain-methylated histone interaction inhibition; AID 540317; AlphaScreen HP1-beta / biotin-H3K9me3 peptide binding; 390,000 tested, 0.56% active; P83916; Potency, µM (top dose mostly 114 µM), actives largely listed as inhibitors; note: nearly all actives have a fitted effect of over 70% in size
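HP1-beta protein (50 nM final) preincubated 30 min at room temperature with biotinylated H3(1-18)K9me3 peptide (50 nM) in PBS pH 7.4, 0.01% Tween-20, then compound added for 30 min. AlphaScreen streptavidin donor/nickel chelate acceptor beads (10 ug/mL final), 30 min dark, luminescence read.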
JMJD2A Tudor: JMJD2A Tudor domain (human) inhibition; AlphaScreen JMJD2A-Tudor / H3K4me3 peptide binding; O75164; Potency, µM (top dose mostly 114 µM), actives largely listed as inhibitors; 390,000 tested, 4.4% active; note: nearly all actives have a fitted effect of over 50% in size
Hits are given with their value; 0 = inactive; ? = inconclusive; - = not tested or not shown; ! = repeats disagree; [ ] = dose if it differs, or a comment. Shown are actives, neighbours in structure and some others; about 10% of the full set was active somewhere. Calls come from the whole dose curve; as a rule, active = well fitted curve in the direction sought with a large enough effect; inconclusive = small, poorly fitted or top-dose-only effect, or another doubt; inactive = no such curve, though single readings can be large; an effect the other way counts as inactive or inconclusive.

SMILES | G9a inh | GLS inhibitor | BAZ2B inh | HP1b chromo inh | JMJD2A Tudor
CC(C)NC(=O)NC(=O)CN1c2cccc3cccc(c23)S1(=O)=O | 32µM | 0 | 0 | 0 | 0
COc1ccc(CN2CCN(Cc3ccco3)CC2)cc1OC | 8.9µM | 0 | 28µM | ? | 20µM
COC(=O)c1cc(CC(=O)c2ccc(O)cc2O)c(C)o1 | 0 | 0 | ? | 0 | 0
Cn1c2c(c(=O)n(C)c1=O)CS(=O)c1ccccc1N2 (stereo not drawn) | - | 0 | - | - | -
OCCCc1nc2n(n1)C(c1ccccc1)C=C(c1ccccc1)N2 (stereo not drawn) | 40µM | 0 | 0 | 0 | 0
COc1cccc(NC(=O)c2oc3ccccc3c2NC(=O)c2ccc(OC(C)C)cc2)c1 | 0 | 0 | 0 | 0 | 0
CCN1CCN(C(=O)CS(=O)Cc2nc(-c3ccc(OC)cc3)oc2C)CC1 (stereo not drawn) | 70.8µM | 0 | 0 | - | 0
Cc1cc2c(s1)c1cnn(Cc3ccc(OC(F)F)cc3)c(=O)c1n2C | - | - | - | - | 0
Cc1cc(Br)ccc1SCC(=O)OCC(=O)NC1CC1 | 79µM | 0 | 79µM | 0 | 0
O=C(CSc1nnnn1-c1ccccc1)N1CCc2ccccc21 | 13µM | 0 | 0 | 0 | 0
CCc1ccc(OCCOCC(O)CNC(C)(C)C)cc1 (stereo not drawn) | 0 | 0 | 0 | ? | 0
CC(C)(C)N/N=C/c1c(O)n(-c2ccc(Cl)cn2)c(=O)c2ccccc12 | 3.2µM | 0 | 0 | 0 | 0
COc1ccc(N2CCN(C3=CC(=O)N(c4cccc(Cl)c4)C3=O)CC2)cc1 | ? | 0 | 11µM | ? | ?
Cn1cc(CC(=O)NCCCN2CCCC2)c2ccccc21 | 56µM | 0 | 0 | 0 | 0
CCOC(=O)[C@H](CCc1ccccc1)N[C@@H](C)C(=O)N1CCC[C@@H]1C(=O)O | 20µM | 0 | ? | 0 | 20µM
Cc1ccccc1N1Cc2ccccc2C1 | 7.9µM | 0 | ? | 0 | 0
COc1cc(C(=O)NNC(=O)c2ccco2)cc(OC)c1OC | 0 | 0 | 0 | 0 | 0
Cc1ccn2c(Nc3ccccc3C)c(-c3ccccn3)nc2c1 | ? | 0 | 22µM | ? | 45µM!
Cc1ccc(-n2ccnc2SCC(=O)N(CC(C)C)C2CCS(=O)(=O)C2)c(C)c1 (stereo not drawn) | - | ? | 0 | 0 | 20µM
O=C(O)c1ccc(N/N=C/C2=C(N3CCOCC3)C(=C\c3ccccc3)/CC2)cc1 | - | 0 | 50µM | ? | ?
Cc1cccc(NC2=NCC(=O)N2Cc2cccs2)c1 | 71µM | 0 | ? | 0 | 0
CS(=O)(=O)N(CC(=O)O)c1cc(Cl)cc(Cl)c1 | 0[12.7 µM] | 0 | 0 | 0 | 0
O=C(Nc1ccc(-c2ccccc2)cc1)c1ccccc1 | 0[0.501 µM] | 0 | 0 | 0 | 0
O=c1c(-c2ccc(F)cc2)nc2cnc(N3CCOCC3)nc2n1Cc1ccc(F)cc1 | 0[0.501 µM] | - | - | - | -
Cc1c(NC(=O)COC(=O)Cc2ccc(Cl)cc2)c(=O)n(-c2ccccc2)n1C | 0 | 0 | 0 | 0 | 0
SMILES | G9a inh | GLS inhibitor | BAZ2B inh | HP1b chromo inh | JMJD2A Tudor
Cc1nc(-c2cccc(C(F)(F)F)c2)sc1C(=O)O | 56.2µM | 0 | ? | 0 | 0
CN(C)c1ccc(CN(Cc2ccco2)C(=O)COc2ccc(F)cc2)cc1 | 16µM | 0 | 28µM | ? | 45µM
Cc1ccc(Nc2nc(N)nc(CN3CCN(Cc4ccc5c(c4)OCO5)CC3)n2)cc1C | - | 0 | 40µM | 0 | ?
CC1=C(SCCC#N)S/C(=C2\SC(C)=C(SCCC#N)S2)S1 | 1.3µM | 0 | 0 | ? | 56µM
Clc1ccc(N2CCN(Cc3ccco3)CC2)cc1 | 5µM | 0 | 50µM | ? | 1.8µM
CCCOc1ccc(N2C(=O)CC(N3CCC(C(=O)OCC)CC3)C2=O)cc1 (stereo not drawn) | 50.1µM | 0 | 0 | 0 | 0
CCN(CC)c1ccc2cc(C(=O)c3cccs3)c(=O)oc2c1 | - | 0 | - | - | -
COc1cc(C2C3=C(Nc4ncnn42)c2ccccc2CC3)cc(OC)c1OC (stereo not drawn) | 32µM | 0 | 0 | 0 | 0
CCN1C(=O)c2ccccc2Sc2ccc(NC(=O)Nc3cccc([N+](=O)[O-])c3C)cc21 | 0 | 0 | 0 | 0 | 0
Cc1csc2nc(COC(=O)c3cccc(NC(=O)COc4ccccc4Cl)c3)cc(=O)n12 | 0[12.7 µM] | 0 | 0 | 0 | 0
CCOC(=O)c1c(NC(=O)CSc2nnc(Cc3ccccc3)o2)sc(C(C)=O)c1C | 0[2.33 µM] | 0 | 0 | 0 | 0
COc1cccc(CC(=O)Nc2c(C(=O)N3CCN(c4ccccc4F)CC3)oc3ccccc23)c1 | ? | 0 | 0 | 0 | 0
CCCn1c(O)c(CN2CCCCC2)c(C)c(C#N)c1=O | 0 | 0 | 0 | 0 | ?
COc1cc(C(=O)Nc2nnc(C(C)(C)C)s2)c([N+](=O)[O-])cc1OC | 10µM | 0 | 0 | ? | 0
C#CCOCCOCCOCCNc1nc(N2CCN(C(=O)[C@H]([C@@H](C)CC)n3cc(CCCCN)nn3)CC2)nc(N2CCN(C(=O)[C@H](CCCCN)n3cc(CCC(=O)O)nn3)CC2)n1 | 0[2.33 µM] | 0 | 0 | 0 | 0
CCNc1ccccc(C(=O)/C=C/c2ccc3c(c2)OCO3)c1=O | 5.01µM | 0 | 44.7µM | ? | 56.2µM
CC(=O)c1c(C)[nH]c(C(=O)OCC(=O)c2ccc(C)s2)c1C | 0[2.33 µM] | 0 | 56µM | 0 | 0
CCCn1ncc(CN2CCC(n3nccc3NC(=O)CCc3ccccc3)CC2)c1C | 0 | 0 | 0 | 0 | 0
O=C(NC(=O)N1CCCC1)c1csnn1 | 56µM | 0 | 0 | 0 | 0
O=C(Cc1ccccc1)Nc1c(C(=O)Nc2ccccc2F)oc2ccccc12 | 0 | 0 | 0 | 0 | 0
O=[N+]([O-])c1cc(CN2CCCCCC2)ccc1O | 0 | 0 | 0 | 0 | 0
Nc1ccn(-c2ncc(C(F)(F)F)cc2Cl)c(=O)n1 | 0[12.7 µM] | 0 | 0 | 0 | 0
O=C(O)Cn1c2ccccc2c2n[nH]c(=S)nc21 | 2.24µM | 0 | 50.1µM | 0 | 20µM
Nc1ccccc1SCC(=O)Nc1ccc(N2CCOCC2)cc1 | 45µM | 0 | 0 | 0 | 0
CCn1c(SCCC(=O)O)nnc1-c1cccnc1 | 45µM | 0 | 0 | 0 | 0
CC(Oc1cccc(Cl)c1)C(=O)Nc1nc(-c2ccccn2)cs1 (stereo not drawn) | 32µM | 0 | 56µM | 0 | 50µM
COc1ccccc1Nc1nc(N)nc(CSC(=S)N2CCN(c3ccccc3)CC2)n1 | 0 | 0 | 0 | 0 | 0
COc1cccc(CN2CC(C(=O)NCCc3ccc(C)o3)CCC2=O)c1 (stereo not drawn) | 39.8µM | 0 | 0 | 0 | 0
CCOc1ccc(N2C(=O)CC(SCC(=O)O)C2=O)cc1 (stereo not drawn) | 50.1µM | 0 | 0 | 0 | 0

Compound activity as filed in PubChem BioAssay.
